Data reported in PMC7862700, “An all-to-all approach to the identification of sequence-specific readers for epigenetic DNA modifications on cytosine”.

What was measured:
Assay in all cases: DAPPL (digital affinity profiling via proximity ligation, sequencing); 10 mM Tris-HCl pH 7.5, 50 mM NaCl, 1 mM DTT, 4% glycerol, room temperature, 30 min; GST-TFs on glutathione beads, 16-mer random dsDNA library, 0.1% formaldehyde crosslink after washing; high values mean tight binding
Conditions in all cases: protein: recombinant; tags: N-terminal GST; dsDNA, one strand shown
ELK1 = target: T1, ELK1 (Homo sapiens, UniProt P19419 1-428)
T1 sequence: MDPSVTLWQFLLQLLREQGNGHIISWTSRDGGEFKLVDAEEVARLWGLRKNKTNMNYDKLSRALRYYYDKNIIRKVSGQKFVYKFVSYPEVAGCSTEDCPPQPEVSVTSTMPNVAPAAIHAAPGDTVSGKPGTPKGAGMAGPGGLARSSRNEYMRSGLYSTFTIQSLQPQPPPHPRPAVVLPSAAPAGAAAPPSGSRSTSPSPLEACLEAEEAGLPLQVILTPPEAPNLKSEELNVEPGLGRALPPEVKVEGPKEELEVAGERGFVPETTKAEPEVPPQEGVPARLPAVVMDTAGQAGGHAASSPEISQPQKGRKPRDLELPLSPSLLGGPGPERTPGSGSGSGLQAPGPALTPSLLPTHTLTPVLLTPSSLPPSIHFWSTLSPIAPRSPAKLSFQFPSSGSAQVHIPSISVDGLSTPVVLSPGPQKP
How it was run: (§1)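 GST fusions of human transcription factors were expressed in yeast and captured with glutathione beads. Once given DNA barcodes and pooled alongside a tag-only sample, they were incubated for 30 min at room temperature with 200 nmole of a random double-stranded 16-mer DNA library in Tris/NaCl/DTT/glycerol buffer, then washed, crosslinked (0.1% formaldehyde), proximity-ligated, PCR-amplified and sequenced on an Illumina NextSeq500. The binding signal of each hexamer is its read frequency for a factor divided by its frequency for the tag-only sample.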

ERG = target: T2, ERG (Homo sapiens, UniProt P11308 1-479)
T2 sequence: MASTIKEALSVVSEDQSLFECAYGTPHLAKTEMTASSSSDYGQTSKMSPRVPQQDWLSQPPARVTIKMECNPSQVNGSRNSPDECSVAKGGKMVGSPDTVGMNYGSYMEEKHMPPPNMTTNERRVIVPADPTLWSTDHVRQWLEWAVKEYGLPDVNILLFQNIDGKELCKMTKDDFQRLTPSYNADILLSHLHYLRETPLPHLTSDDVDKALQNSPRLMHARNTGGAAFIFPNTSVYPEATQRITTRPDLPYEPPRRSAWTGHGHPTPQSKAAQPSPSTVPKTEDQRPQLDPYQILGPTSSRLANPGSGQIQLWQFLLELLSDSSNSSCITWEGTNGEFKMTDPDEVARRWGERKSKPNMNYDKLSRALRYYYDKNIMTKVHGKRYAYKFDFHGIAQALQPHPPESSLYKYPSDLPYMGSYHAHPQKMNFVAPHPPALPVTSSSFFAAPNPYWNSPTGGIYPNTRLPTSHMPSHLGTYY
How it was run: as §1

ELF1 = ELF1 (Homo sapiens, UniProt P32519 1-619)
How it was run: as §1

EHF = target: T3, EHF (Homo sapiens, UniProt Q9NZC4 1-300)
T3 sequence: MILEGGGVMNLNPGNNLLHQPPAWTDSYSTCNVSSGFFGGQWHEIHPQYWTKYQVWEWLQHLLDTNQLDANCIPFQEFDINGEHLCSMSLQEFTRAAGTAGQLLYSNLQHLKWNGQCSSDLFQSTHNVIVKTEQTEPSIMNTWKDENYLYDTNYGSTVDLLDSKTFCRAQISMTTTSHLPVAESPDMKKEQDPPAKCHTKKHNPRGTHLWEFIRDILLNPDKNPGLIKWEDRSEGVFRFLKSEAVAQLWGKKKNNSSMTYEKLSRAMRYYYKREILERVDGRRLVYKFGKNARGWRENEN
How it was run: as §1

SPIC = target: T4, SPIC (Homo sapiens, UniProt Q8N5J4 1-248)
T4 sequence: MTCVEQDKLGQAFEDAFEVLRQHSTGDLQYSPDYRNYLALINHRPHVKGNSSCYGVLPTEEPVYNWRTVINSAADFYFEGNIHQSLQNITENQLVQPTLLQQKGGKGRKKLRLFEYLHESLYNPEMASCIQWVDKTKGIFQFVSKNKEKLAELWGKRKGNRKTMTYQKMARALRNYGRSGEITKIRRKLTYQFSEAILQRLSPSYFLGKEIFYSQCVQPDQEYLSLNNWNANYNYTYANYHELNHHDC
How it was run: as §1

ELF4 = ELF4 (Homo sapiens, UniProt Q99607 1-663)
How it was run: as §1

ELK4 = target: T5, ELK4 (Homo sapiens, UniProt P28324-2 1-405)
T5 sequence: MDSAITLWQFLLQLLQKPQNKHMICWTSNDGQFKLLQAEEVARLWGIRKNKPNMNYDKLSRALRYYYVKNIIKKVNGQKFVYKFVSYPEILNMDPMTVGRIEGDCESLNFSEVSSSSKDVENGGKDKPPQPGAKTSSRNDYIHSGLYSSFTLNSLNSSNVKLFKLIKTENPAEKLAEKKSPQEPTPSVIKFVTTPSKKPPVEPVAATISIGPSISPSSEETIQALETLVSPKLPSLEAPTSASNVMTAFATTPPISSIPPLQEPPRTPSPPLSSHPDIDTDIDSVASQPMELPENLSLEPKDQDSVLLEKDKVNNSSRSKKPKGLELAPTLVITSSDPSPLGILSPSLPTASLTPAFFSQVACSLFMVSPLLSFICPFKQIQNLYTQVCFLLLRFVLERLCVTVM
How it was run: as §1

ELF3 = target: T6, ELF3 (Homo sapiens, UniProt P78545 1-371)
T6 sequence: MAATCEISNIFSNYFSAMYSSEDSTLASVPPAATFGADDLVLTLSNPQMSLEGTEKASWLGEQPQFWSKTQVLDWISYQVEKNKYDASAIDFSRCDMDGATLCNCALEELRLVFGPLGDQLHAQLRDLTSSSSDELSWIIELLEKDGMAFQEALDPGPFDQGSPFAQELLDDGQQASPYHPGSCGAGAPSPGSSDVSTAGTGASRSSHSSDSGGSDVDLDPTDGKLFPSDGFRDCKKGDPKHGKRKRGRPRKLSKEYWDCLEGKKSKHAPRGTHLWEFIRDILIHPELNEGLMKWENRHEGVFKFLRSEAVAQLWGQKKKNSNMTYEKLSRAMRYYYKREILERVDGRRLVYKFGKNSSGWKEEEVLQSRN
How it was run: as §1

ETV1 = ETV1 (Homo sapiens, UniProt P50549 1-477)
How it was run: as §1

ETV3L = target: T7, ETV3L (Homo sapiens, UniProt Q6ZN32 1-361)
T7 sequence: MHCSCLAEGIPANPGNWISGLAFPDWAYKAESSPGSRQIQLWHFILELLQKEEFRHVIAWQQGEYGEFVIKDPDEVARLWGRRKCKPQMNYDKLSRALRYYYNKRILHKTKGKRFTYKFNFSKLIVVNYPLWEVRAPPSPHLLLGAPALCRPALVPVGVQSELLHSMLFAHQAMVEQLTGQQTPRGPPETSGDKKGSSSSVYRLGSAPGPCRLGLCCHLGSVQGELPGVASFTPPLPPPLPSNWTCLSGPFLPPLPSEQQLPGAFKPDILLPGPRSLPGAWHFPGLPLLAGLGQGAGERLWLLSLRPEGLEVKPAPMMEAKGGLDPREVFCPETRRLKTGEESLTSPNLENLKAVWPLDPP
How it was run: as §1

ETS2 = target: T8, ETS2 (Homo sapiens, UniProt P15036 1-469)
T8 sequence: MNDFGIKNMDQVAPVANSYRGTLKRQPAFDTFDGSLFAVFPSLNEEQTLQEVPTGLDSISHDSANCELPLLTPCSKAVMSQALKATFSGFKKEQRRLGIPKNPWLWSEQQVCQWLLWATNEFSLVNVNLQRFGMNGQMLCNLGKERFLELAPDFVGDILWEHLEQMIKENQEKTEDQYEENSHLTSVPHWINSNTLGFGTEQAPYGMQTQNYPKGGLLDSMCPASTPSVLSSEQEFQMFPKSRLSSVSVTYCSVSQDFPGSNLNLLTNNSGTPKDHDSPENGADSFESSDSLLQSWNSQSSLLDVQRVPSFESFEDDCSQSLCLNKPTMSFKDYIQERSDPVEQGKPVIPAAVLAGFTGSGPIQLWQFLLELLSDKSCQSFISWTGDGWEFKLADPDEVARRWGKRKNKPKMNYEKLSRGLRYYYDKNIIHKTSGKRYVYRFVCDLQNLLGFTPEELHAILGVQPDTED
How it was run: as §1

ETV3 = target: T9, ETV3 (Homo sapiens, UniProt P41162-2 1-143)
T9 sequence: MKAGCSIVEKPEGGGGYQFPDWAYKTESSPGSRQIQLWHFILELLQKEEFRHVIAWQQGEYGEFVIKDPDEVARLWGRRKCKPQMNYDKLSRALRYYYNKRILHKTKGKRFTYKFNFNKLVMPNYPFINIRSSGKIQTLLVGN
How it was run: as §1

ETV6 = ETV6 (Homo sapiens, UniProt P41212 1-452)
How it was run: as §1

Sequence of ELF4 (Q99607 whole entry): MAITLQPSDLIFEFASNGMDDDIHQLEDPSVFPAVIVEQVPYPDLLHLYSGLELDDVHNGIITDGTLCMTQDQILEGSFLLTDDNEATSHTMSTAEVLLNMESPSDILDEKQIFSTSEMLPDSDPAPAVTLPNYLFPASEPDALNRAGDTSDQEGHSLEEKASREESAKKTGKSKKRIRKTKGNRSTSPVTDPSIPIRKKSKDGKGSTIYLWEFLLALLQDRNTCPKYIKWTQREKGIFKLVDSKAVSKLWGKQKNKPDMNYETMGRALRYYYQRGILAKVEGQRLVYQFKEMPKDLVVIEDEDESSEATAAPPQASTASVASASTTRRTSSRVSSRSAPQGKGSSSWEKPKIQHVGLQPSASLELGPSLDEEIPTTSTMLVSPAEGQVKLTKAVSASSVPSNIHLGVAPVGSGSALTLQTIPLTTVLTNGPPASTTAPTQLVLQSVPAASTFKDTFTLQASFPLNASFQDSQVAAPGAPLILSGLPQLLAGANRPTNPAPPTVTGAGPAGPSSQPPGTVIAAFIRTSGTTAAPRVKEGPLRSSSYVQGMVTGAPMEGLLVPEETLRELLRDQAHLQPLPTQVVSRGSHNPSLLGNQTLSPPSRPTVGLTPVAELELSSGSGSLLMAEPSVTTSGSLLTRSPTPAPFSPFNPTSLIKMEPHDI
Sequence of ETV1 (P50549 whole entry): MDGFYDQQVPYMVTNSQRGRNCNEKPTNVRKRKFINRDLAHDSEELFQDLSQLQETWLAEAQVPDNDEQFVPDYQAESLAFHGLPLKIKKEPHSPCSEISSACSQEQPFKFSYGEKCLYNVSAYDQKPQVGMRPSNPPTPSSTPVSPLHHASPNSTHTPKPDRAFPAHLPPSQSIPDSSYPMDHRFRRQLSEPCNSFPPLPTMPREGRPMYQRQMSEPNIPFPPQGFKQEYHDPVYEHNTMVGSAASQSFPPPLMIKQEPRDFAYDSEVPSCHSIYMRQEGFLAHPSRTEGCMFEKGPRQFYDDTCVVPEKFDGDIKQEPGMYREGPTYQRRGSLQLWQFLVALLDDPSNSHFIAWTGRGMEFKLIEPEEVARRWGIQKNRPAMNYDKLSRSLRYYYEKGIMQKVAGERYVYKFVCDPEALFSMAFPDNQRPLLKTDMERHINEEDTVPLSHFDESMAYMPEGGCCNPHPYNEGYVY
Sequence of ETV6 (P41212 whole entry): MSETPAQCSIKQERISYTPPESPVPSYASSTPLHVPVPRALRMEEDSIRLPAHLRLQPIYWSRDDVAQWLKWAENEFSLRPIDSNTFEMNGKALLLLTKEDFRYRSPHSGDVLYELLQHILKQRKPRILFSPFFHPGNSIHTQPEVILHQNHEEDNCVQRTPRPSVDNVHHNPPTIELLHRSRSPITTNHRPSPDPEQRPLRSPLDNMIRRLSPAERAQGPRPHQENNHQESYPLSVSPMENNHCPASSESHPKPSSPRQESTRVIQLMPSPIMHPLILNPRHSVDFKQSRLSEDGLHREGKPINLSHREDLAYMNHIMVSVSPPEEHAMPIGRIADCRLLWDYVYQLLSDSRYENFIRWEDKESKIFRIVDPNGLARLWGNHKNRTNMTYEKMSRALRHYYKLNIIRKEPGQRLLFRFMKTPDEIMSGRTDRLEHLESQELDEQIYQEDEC
Sequence of ELF1 (P32519 whole entry): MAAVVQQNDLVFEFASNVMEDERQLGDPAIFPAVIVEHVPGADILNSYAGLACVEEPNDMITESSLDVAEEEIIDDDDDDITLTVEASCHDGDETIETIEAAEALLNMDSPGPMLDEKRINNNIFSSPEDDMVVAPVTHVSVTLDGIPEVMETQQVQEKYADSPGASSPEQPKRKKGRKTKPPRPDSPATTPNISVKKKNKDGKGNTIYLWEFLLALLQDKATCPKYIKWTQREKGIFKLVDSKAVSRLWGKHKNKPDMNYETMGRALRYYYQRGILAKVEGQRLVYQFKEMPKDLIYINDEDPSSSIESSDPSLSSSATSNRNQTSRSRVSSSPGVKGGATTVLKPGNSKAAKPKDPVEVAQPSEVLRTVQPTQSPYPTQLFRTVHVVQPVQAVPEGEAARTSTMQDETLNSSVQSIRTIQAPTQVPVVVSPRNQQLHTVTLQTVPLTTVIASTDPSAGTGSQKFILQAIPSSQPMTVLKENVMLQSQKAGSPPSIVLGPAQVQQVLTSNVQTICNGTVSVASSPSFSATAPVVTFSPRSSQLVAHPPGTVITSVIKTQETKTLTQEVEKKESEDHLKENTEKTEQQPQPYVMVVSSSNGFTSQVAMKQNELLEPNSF

Which binding signal (ELK1) does the source give for CCCCAG here?
Its binding signal is 1 fold enrichment (6-mer frequency, TF over GST control).

And the binding signal (ERG)?
The binding signal was 1.05 fold enrichment (6-mer frequency, TF over GST control).

And the binding signal (ELF1)?
The binding signal was 1.04 fold enrichment (6-mer frequency, TF over GST control).

And the binding signal (EHF)?
Its binding signal is 1 fold enrichment (6-mer frequency, TF over GST control).

What about the binding signal (SPIC) of the same sequence?
The binding signal was 1.14 fold enrichment (6-mer frequency, TF over GST control).

And the binding signal (ELF4)?
The binding signal was 1.04 fold enrichment (6-mer frequency, TF over GST control).

What about the binding signal (ELK4) of the same sequence?
Its binding signal is 1.24 fold enrichment (6-mer frequency, TF over GST control).

What about the binding signal (ELF3) of the same sequence?
The binding signal was 1.16 fold enrichment (6-mer frequency, TF over GST control).

And the binding signal (ETV1)?
Its binding signal is 1.11 fold enrichment (6-mer frequency, TF over GST control).

What about the binding signal (ETV3L) of the same sequence?
The binding signal was 1.11 fold enrichment (6-mer frequency, TF over GST control).

And the binding signal (ETS2)?
Its binding signal is 1.04 fold enrichment (6-mer frequency, TF over GST control).

And the binding signal (ETV3)?
Its binding signal is 1.07 fold enrichment (6-mer frequency, TF over GST control).

And the binding signal (ETV6)?
The binding signal was 1.03 fold enrichment (6-mer frequency, TF over GST control).
